Reference: PubChem BioAssay (Tox21)
Inconclusive results are not listed. A call without a number means that no potency is given here. A number with no mark means an inactive call. Calls of active or inactive are those of the source. Calls come from the whole dose curve; as a rule, active = well fitted activation curve with a large enough effect in the repeat runs; inconclusive = weak or mixed curves, or effect the other way; inactive = no such curve, though single readings can be large or run the other way.

Assay: qHTS assay to identify small molecule agonists of the retinoic acid receptor (RAR) signaling pathway (AID 1159553)
Details: C3RL4 RARE luciferase reporter, agonist, 6 h; activation: at 73.3 µM (top of the series)
Description: National Center for Advancing Translational Sciences [NCATS] NIH Chemical Genomics Center [NCGC] U.S. Environmental Protection Agency [EPA] National Institutes of Environmental Health Sciences [NIEHS] National Toxicology Program [NTP] Assay overview: All-trans Retinoic acid (atRA) is the potent natural metabolite of retinol and plays an important role in normal embryonic development and maintenance of cellular phenotype in adult animals. atRA is the activating ligand for the retinoic acid receptors (RARs) which form heterodimers with retinoid X receptors (RXRs) on the retinoic acid response element (RARE). Through activation of the RAR/RXRs nuclear receptors, atRA regulates the transcription of a large number of protein-coding genes and regulatory RNAs. Intracellular levels of atRA are controlled by the retinol signaling pathway (RSP) that regulates the biosynthesis and catabolism of atRA to maintain physiological levels. Chemicals that interfere with the RSP can cause abnormal intracellular levels of atRA and therefore are potential developmental toxicants. To assess compounds for the potential adverse effect on embryonic development through interfering with retinol signaling, a cell-based RARE luciferase reporter gene assay was used. C3RL4 cell line (OARSA/CFSAN/FDA, Laurel, MD) was used to screen Tox21 10K compound library for identifying activators of the RSP.
Assay Protocol Summary: C3RL4 cells were seeded at 1,000/well in 5 uL of assay medium into white solid 1,536-well tissue culture plates (Greiner Bio-One North America Inc. Monroe, NC) using a Multidrop Combi (Thermo Scientific, Waltham, MA) dispenser. After incubation at 37 C and 5% CO2 for an overnight, 23 nL of compounds dissolved in DMSO, positive control or DMSO only were transferred by a Pintool station (Kalypsys, San Diego, CA). After 6 hr incubation at 37 C and 5% CO2, 5 uL of Amplite Luciferase reagent (AAT Bioquest Inc. Sunnyvale, CA) was added to each assay plate using a Flying Reagent Dispenser (FRD) (Aurora Discovery, San Diego, CA). Luminescence was quantified on a ViewLux plate reader (PerkinElmer, Waltham, MA) after 30 min incubation at room temperature.
Potency is the fitted concentration of half-maximal effect.

| Compound | Potency | activation |
| --- | --- | --- |
| CN(C1CCCCC1)S(=O)(=O)c1ccccc1N | inactive | – |
| CCCCC/C=C/CC(=O)OC | inactive | – |
| CCCCOC(=O)[C@@H](C)Oc1ccc(Oc2ccc(C(F)(F)F)cn2)cc1 | inactive | – |
| c1ccc(CNc2ncnc3nc[nH]c23)cc1 | inactive | – |
| NC(Cc1c[nH]c2ccccc12)C(=O)O (stereo not given) | inactive | – |
| C=CCOCC(CO)(COCC=C)COCC=C | inactive | – |
| CC(C)CCCCCCOC(=O)C1CCCCC1C(=O)OCCCCCCC(C)C (stereo not given) | inactive | – |
| C1=C\CC/C=C\CC/1 | inactive | – |
| CN=C(NC#N)NCCSCc1csc(N=C(N)N)n1 | inactive | – |
| C1CCN2C[C@@H]3C[C@@H](CN4CCCC[C@@H]34)[C@H]2C1 | inactive | – |
| O=S(=O)(O)c1cc(O)ccc1O | inactive | – |
| NS(=O)(=O)c1ccccc1OC(F)(F)F | inactive | – |
| COc1ccc(NS(=O)(=O)c2ccc(N)cc2)nn1 | inactive | – |
| CCOc1ccc(NC(=O)OC(C)C)cc1OCC | inactive | – |
| NS(=O)(=O)c1cc2c(cc1Cl)NC(C(Cl)Cl)NS2(=O)=O (stereo not given) | inactive | – |
| CCCCCN(CCCOC)C(=O)C(CCC(=O)O)NC(=O)c1ccc(Cl)c(Cl)c1 (stereo not given) | inactive | – |
| CC(CC(=O)O)CC(C)(C)C (stereo not given) | inactive | – |
| CCCCCC(=O)OCC | inactive | – |
| Nc1ccc(/C=C/c2ccc(N)cc2S(=O)(=O)O)c(S(=O)(=O)O)c1 | – | -0.705% [at 0.756 µM] |
| CN[C@@H]1[C@@H](O)[C@@H](O[C@@H]2[C@H](O)[C@H](O[C@H]3OC(CN)=CC[C@H]3N)[C@@H](N)C[C@H]2N)OCC1(C)O (stereo not given in full) | inactive | – |

| Compound | Potency | activation |
| --- | --- | --- |
| O=S(=O)(O)CCO | inactive | – |
| CC(C)COC(=O)/C=C/c1ccccc1 | 30.6 µM (active) | – |
| CCOC(=O)CCc1ccccc1 | inactive | – |
| COc1cc2c(Nc3ccc(Br)cc3F)ncnc2cc1OCC1CCN(C)CC1 | inactive | – |
| Nc1ccc(S(=O)(=O)Nc2ccccn2)cc1 | inactive | – |
| CCCC(C)CC (stereo not given) | inactive | – |
| Nc1ccnc(=O)[nH]1 | inactive | – |
| CCC(=O)c1ccc(O)cc1 | inactive | – |
| CCCOCCOCCOCCO | inactive | – |
| CC(=O)OCCCc1ccccc1 | inactive | – |
| CN(C)CCCNCCC#N | inactive | – |
| CCCCCCCCCCCCCC(=O)OC | inactive | – |
| Oc1ccccc1Cc1ccccc1O | inactive | – |
| C=CC(C)(O)CC/C=C(\C)CC (stereo not given) | inactive | – |
| C=C(C)C(=O)OC | inactive | – |
| Cn1c(=O)c2c(ncn2CC2OCCO2)n(C)c1=O | inactive | – |
| C=C(C)C(=O)OCCCCCCOC(=O)C(=C)C | inactive | – |
| CC(C)(c1ccc(Oc2ccc3c(c2)C(=O)OC3=O)cc1)c1ccc(Oc2ccc3c(c2)C(=O)OC3=O)cc1 | inactive | – |
| CC1CCC(C(C)(C)S)C(=O)C1 (stereo not given) | inactive | – |
| O=[Si]=O | inactive | – |
